Common to all, as to assay: NCI-60 one-dose screen, 48 h (100 = growth as untreated, 0 = no growth, -100 = all killed)
Common to all, as to conditions: 10 µM unless noted

Assay [1] relates to SK-MEL-2 melanoma.
Assay [2] has as its system EKVX NSCLC.
In assay [3] the test system is SN12C renal.
Assay [4] relates to UO-31 renal.
In assay [5] the test system is TK-10 renal.
The test system of assay [6] is ACHN renal.
Assay [7] deals with CAKI-1 renal.
For assay [8], the system named is A498 renal.
The subject of assay [9] is CCRF-CEM leukemia.
The subject of assay [10] is MOLT-4 leukemia.

About 83,000 compounds went through this panel and 20% of them were active in at least one assay; those are over-represented in the sample as a whole.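 Results are percent growth after 48 hours of single-concentration exposure. 100 means growth as in untreated cells, lower positive values show inhibition; negative values down to -100 show cell death.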 Values without a mark were called inactive. Calls of active or inactive are those of the source. Rule for the calls: active = growth percent below 10; inactive = the rest.

On to `COc1ccc2[nH]cc(-c3cc(N)n4nc(-c5c[nH]c6ccccc56)cc4n3)c2c1`, for which the growth was -63.7% (active) in assay [1]; 10.9% in [2]; 49.1% in [3]; -74.9% (active) in assay [4]; -1.71% (active) in assay [5]; 8.14% (active) in [6]. Moreover, the growth in [7] is -59.5% (active); in [8], -0.442% (active); in [9], -20% (active); in assay [10] it was -7.46% (active).
For the compound `Cn1cc(Nc2ncnc(-c3ccc(N4CCCC4)c(C#N)c3)n2)cn1`, the growth was 88.4% in [1]; 95.3% in [2]; 70.7% in assay [3]; 41.9% in assay [4]; 66.2% in assay [5]; 52.3% in assay [6]. For the same compound, the growth in assay [7] was 22.4%; in assay [8], 42.6%; in assay [9], 72.2%; in assay [10] it was 65.5%.
`O=C1/C(=C/C=C/c2ccco2)SC(=S)N1CC(=S)C1C=CS(=O)(=O)C1` (stereo not given): the growth in assay [1] is 88.1%; in assay [2], 94%; in [3] it was 81.2%; in assay [4], 84.1%; in [5], 126%; in assay [6], 100%. Also, the growth was 107% in [7], 141% in [8], 45.9% in [9] and 68.8% in [10].
As to `COc1ccc(-n2c(NC(=O)N3CCN(C)CC3)c(C#N)c3ccccc32)cc1`, the growth is 72.9% in [1]; 12.3% in assay [2]; 23% in assay [3]; -15.6% (active) in assay [4]; 12.4% in assay [5]; 21.9% in [6]. In addition, the growth in assay [7] was 15%; in assay [8], 139%; in assay [9] it was 60.5%; in assay [10] it was 43.9%.
For `O=C(CSc1nc2c(c(=O)[nH]1)CCCC2)Nc1ccccc1C(=O)O`, the growth was 98.9% in [1]; 99.2% in [2]; 93.3% in assay [3]; 82.3% in [4]; 106% in assay [5]; 106% in assay [6]. The growth in assay [7] was 89.5%; in assay [8] it was 173%; in assay [9] it was 101%; in [10] it was 99.3%.
Take `CC[C@@]12CC(C(=O)OC)=C3Nc4cc5c(cc4[C@@]34CCN(C[C@H]3O[C@H]31)[C@@H]24)[C@@H]1[C@H](O5)[C@@H](O)[C@@]2(CC)CC(C(=O)OC)=C3Nc4cc(O)ccc4[C@@]34CCN1[C@@H]24`: the growth in assay [1] is -70.4% (active); in assay [2] it was -14.9% (active); in [3], -16.8% (active); in [4], -66.2% (active); in assay [5], -41.1% (active); in assay [6], -26.4% (active). Besides, the growth is -55.8% (active) in [7], -77.1% (active) in assay [8], 2.67% (active) in assay [9] and -15.9% (active) in assay [10].
As for `COc1cc(CNC(=O)C[C@H](C)CCC=C(C)C)ccc1OCc1cn(-c2ccc(Br)cc2)nn1`, the growth in [1] is 78%; in assay [2] it was 79%; in assay [3], 71.6%; in assay [4] it was 62.9%; in assay [5] it was 109%; in assay [6] it was 56.4%. Further, the growth in assay [7] is 28.8%; in assay [8] it was 105%; in assay [9], 61.1%; in assay [10], 70%.
As to `Nc1cc(-c2c[nH]c3ccc(Br)cc23)nc2cc(-c3c[nH]c4ccccc34)nn12`, the growth in [1] is -66.8% (active); in assay [2], -67.5% (active); in assay [3] it was -66.3% (active); in assay [4] it was -54% (active); in [5] it was -57.3% (active); in assay [6] it was -35.5% (active). Moreover, the growth was -48.6% (active) in assay [7], -77.3% (active) in assay [8], -13.8% (active) in assay [9] and 3.76% (active) in assay [10].
As to `NCCCCn1c(SCCc2c[nH]c3ccccc23)nnc1-c1ccc2ccccc2n1`, the growth in [1] was -73.5% (active); in assay [2], -0.327% (active); in [3], -14.8% (active); in assay [4] it was 26.4%; in assay [5] it was -7.11% (active); in assay [6], -55.1% (active). The growth in assay [7] is -9.25% (active); in [8], 98.5%; in assay [9] it was -23.3% (active); in assay [10], -35.4% (active).
In the case of `CN(C(=O)CN1C(=O)/C(=C/c2ccco2)SC1=S)C1CCS(=O)(=O)C1` (stereo not given), the growth is 98.5% in [1]; 97.9% in [2]; 104% in assay [3]; 87.8% in assay [4]; 122% in [5]; 106% in [6]. The growth in assay [7] is 93.5%; in [8], 103%; in assay [9], 80.3%; in assay [10] it was 100%.
With `Nc1nnc(-c2cncc(Br)c2)c(-c2c[nH]c3ccc(Cl)cc23)n1`, the growth in assay [1] was 111%; in [2], 78.4%; in assay [3] it was 83.2%; in assay [4], 41.4%; in assay [5], 111%; in assay [6], 66.1%. In addition, the growth is 59.1% in assay [7], 112% in [8], 52.9% in assay [9] and 54.4% in [10].
Turning to `COc1cc(/C=N/NC(=O)c2ccc(OCc3nc4ccc(Cl)cc4[nH]3)cc2)cc(OC)c1OC`, the growth was 74.5% in assay [1]; 33.3% in assay [2]; 48.7% in [3]; 45.5% in assay [4]; 74.9% in [5]; 39.1% in assay [6]. Besides, the growth in assay [7] was 40.5%; in assay [8], 121%; in assay [9] it was 3.83% (active); in assay [10], 12.1%.
As to `CCCCCCCCc1ccc(C(=O)Nc2ccc(C)c(OP(=O)(O)O)c2)cc1`, the growth in assay [1] is 109%; in [2], 101%; in [3], 95.1%; in [4], 62.4%; in [5], 107%; in [6], 103%. The growth in assay [7] is 102%; in assay [8], 107%; in [9], 42.9%; in assay [10] it was 78.3%.
